Measurements taken from PubChem BioAssay (Tox21).
Results filed as inconclusive are left out. Active and inactive are the calls of the source. Unless noted, calls follow the shape of the dose curve; as a rule, active = well fitted curve in the direction sought with a large enough effect in the repeat runs; inconclusive = weak or mixed curves; inactive = no such curve, though single readings can be large; an effect the other way counts as inactive or inconclusive.

How the values were obtained:
[1] = qHTS assay to identify small molecule antagonists of the estrogen related receptor (ERR) signaling pathway from Tox21 library - cell viability counter screen (AID 1224834); also: nearly all actives have a fitted effect of over 30% in size
Method in brief: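 ERR cells, 2,000/well; 6 h settle at 37 C/5% CO2; pin-tool compound transfer in DMSO; 17.5 h at 37 C; CellTiter-Fluor, 30 min; fluorescence intensity.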

[2] = molecular target: Nuclear receptor subfamily 1 group I member 3 (Homo sapiens) (UniProt Q14994); assay: qHTS assay to identify small molecule antagonists of the constitutive androstane receptor (CAR) signaling pathway (AID 1224838);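 also: HepG2 cells stably expressing hCAR with CYP2B6 luciferase reporter stimulated by CITCO; nearly all actives have a fitted effect of over 40% in size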
Method in brief: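 Antagonist mode used CITCO at a final 50 nM to activate CAR in human hepatoma HepG2 cells carrying stable hCAR and a 2.2 kb CYP2B6 promoter-luciferase construct. Compounds were tested at 15 concentrations over 24 h, with luminescence as the end point.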

[3] = qHTS assay to identify small molecule antagonists of the estrogen related receptor signaling pathway with the pleiotropic PPARgamma coactivator (PGC) from Tox21 10K library - cell viability counter screen (AID 1224840; active = well fitted cell-killing curve with a large enough effect in the repeat runs, not every such curve was filed as active; also: nearly all actives have a fitted effect of over 40% in size)
Method in brief: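 Multiplexed viability counter screen in the PGC/ERR cell line: cells treated with DMSO-dissolved compounds for 17.5 hours at 37 C, then viability measured as CellTiter-Fluor fluorescence.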

[4] = qHTS assay to identify small molecule antagonists of the estrogen related receptor signaling pathway with the pleiotropic PPARgamma coactivator (PGC) from Tox21 10K library (AID 1224841; call rule not given here; also: actives are mostly falling curves and most rising ones were filed inactive; nearly all actives have a fitted effect of over 50% in size)
Method in brief: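 Steps: plate 2,000 PGC/ERR cells per well; incubate 6 h at 37 C with 5% CO2; transfer compounds from DMSO stocks by pin tool; incubate 18 h at 37 C; add One-Glo; measure luminescence 30 min later.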

[5] = qHTS assay to identify small molecule agonists of the estrogen related receptor signaling pathway with the pleiotropic PPARgamma coactivator (PGC) from Tox21 10K library (AID 1224842); also: nearly all actives have a fitted effect of over 15% in size; also: potency is read from the fitted curve at half-maximal effect
Method in brief: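 PGC/ERR reporter cells (NTP line) were seeded 2,000 per well, rested 6 h at 37 C/5% CO2, then pin-dosed with compounds in DMSO for 18 h at 37 C; luciferase read by One-Glo luminescence after 30 min at room temperature.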

[6] = molecular target: Thyrotropin receptor (Homo sapiens) (UniProt P16473); assay: qHTS assay to identify small molecule agonists of the thyroid stimulating hormone receptor (TSHR) signaling pathway (AID 1224843; calls by dose curve; also: nearly all actives have a fitted effect of over 45% in size)
Method in brief: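 Using 15 concentrations per compound in triplicate, cAMP production was monitored in TSHR-HEK293 cells after 30 min compound incubation at RT; HTRF reagents followed, with fluorescence intensity recorded after 1 h.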

[7] = qHTS assay to identify small molecule agonists of the hypoxia (HIF-1) signaling pathway - cell viability counter screen (AID 1224844; calls by dose curve; also: nearly all actives have a fitted effect of over 50% in size)
Method in brief: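 Cytotoxicity was measured in parallel with the HRE-driven beta-lactamase readout: after 17 hrs of compound exposure at 37C, HRE-bla ME-180 cells received CellTiter-Glo and luminescence was recorded 30 min later.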

[8] = qHTS assay to identify small molecule agonists of H2AX (AID 1224845; active = well fitted activation curve with a large enough effect in the signal ratio in the repeat runs, not every such curve was filed as active; the % refers to the signal ratio)
Method in brief: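 Wild-type CHO-K1 cells plated overnight, then exposed 3 hr at 37C to compounds at 15 concentrations (0.76% DMSO). Lysed, then HTRF anti-pH2AX(S139)-cryptate/anti-H2AX-d2 detection after 24 hr at room temperature; emissions 665 and 620 nm.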

[9] = qHTS assay to identify small molecule agonists of the hypoxia (HIF-1) signaling pathway (AID 1224846; active = well fitted activation curve with a large enough effect in the signal ratio in the repeat runs, not every such curve was filed as active; the % refers to the signal ratio)
Method in brief: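 Compounds from the Tox21 10K library, dissolved in DMSO, are tested for induction of a hypoxia response element–controlled beta-lactamase reporter in ME-180 cells. Exposure lasts 17 hrs at 37C after a 5 hr settling period, followed by CCF4-AM FRET substrate.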

[10] = qHTS assay to identify small molecule agonists of H2AX - cell viability counter screen (AID 1224847; calls by dose curve; also: top concentration of the series differs between compounds; nearly all actives have a fitted effect of over 30% in size)
Method in brief: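 Viability of CHO-K1 (wild type) cells after 3 hr compound exposure was measured by CellTiter-Glo luminescence.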

[11] = qHTS assay to identify small molecule antagonists of the estrogen related receptor (ERR) signaling pathway from Tox21 library (AID 1224848); also: nearly all actives have a fitted effect of over 50% in size
Method in brief: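 Tox21 10K compounds in DMSO tested for ERR pathway antagonism in NTP's ERR cell line; 18 h, 37 C exposure; ONE-Glo luminescence.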

[12] = qHTS assay to identify small molecule agonists of the estrogen related receptor (ERR) signaling pathway from Tox21 library (AID 1224849; calls by dose curve; also: nearly all actives have a fitted effect of over 15% in size); details: ERR reporter cell line, ONE-Glo luciferase, 18 h; at 92.4 µM (top of the series) unless noted
Method in brief: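 Cells carrying the ERR reporter were plated and allowed to settle for 6 h, exposed to library compounds for 18 h at 37 C, then lysed with ONE-Glo and luminescence measured.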

[13] = qHTS RealTime-Glo MT Cell Viability Assay in HepG2 cells - 24 hour (AID 1224867); also: nearly all actives have a fitted effect of over 50% in size
Method in brief: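 Compound treatment began 5 h after plating HepG2 cells (600/well) with NanoLuc luciferase and prosubstrate. Plates stayed at 37 C for 40 h; luminescence was captured at six time points, 0 h through 40 h.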

[14] = A CellTox Green Cytotoxicity Assay to monitor cytotoxicity in HEK293 cells - 0 hour (AID 1224869); also: nearly all actives have a fitted effect of over 50% in size
Method in brief: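 Cells (HEK293, 600/well) and dye reagent are dispensed together. After 5 h at 37 C, 23 nL compound is pinned in. Plates stay at 37 C for 40 h with fluorescence read at 0h, 8h, 16h, 24h, 32h and 40h.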

[15] = qHTS assay to identify small molecule agonists of the constitutive androstane receptor (CAR) signaling pathway - cell viability counter screen (AID 1224836); also: nearly all actives have a fitted effect of over 45% in size
Method in brief: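 Fluorescence from CellTiter-Fluor indicates live cells after 23 h exposure. The human hepatoma line expresses hCAR and a CYP2B6-2.2kb reporter. Incubation medium contains 0.75 uM PK11195 (final).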

[16] = qHTS assay to identify small molecule antagonists of the constitutive androstane receptor (CAR) signaling pathway - cell viability counter screen (AID 1224837); also: nearly all actives have a fitted effect of over 45% in size
Method in brief: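 Viability was measured with CellTiter-Fluor in a HepG2 line carrying stably transfected hCAR and a CYP2B6-2.2kb construct. Cells were exposed for 23 hr at 37 C to 15 compound concentrations with 50 nM CITCO as agonist.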

[17] = qHTS RealTime-Glo MT Cell Viability Assay in HEK293 cells - 32 hour (AID 1224868)
Method in brief: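 Quantitative high-throughput screen of the Tox21 10K library in HEK293: cells and RealTime-Glo reagents plated together, compound added at 5 h, luminescence monitored through 40 h at 37 C.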

[18] = molecular target: Nuclear receptor subfamily 1 group I member 3 (Homo sapiens) (UniProt Q14994); assay: qHTS assay to identify small molecule agonists of the constitutive androstane receptor (CAR) signaling pathway (AID 1224839); also: nearly all actives have a fitted effect of over 15% in size; also: potency is read from the fitted curve at half-maximal effect
Method in brief: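 Stable hCAR/CYP2B6-2.2kb HepG2 line in DMEM with 10% FBS; compounds (15 concentrations) and 0.75 uM PK11195 final, 24 h at 37 C/5% CO2, then ONE-Glo luminescence after 30 min.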

[19] = molecular target: Luciferin 4-monooxygenase (Photinus pyralis) (UniProt P08659); assay: qHTS assay to identify small molecule inhibitors of firefly luciferase (AID 1224835); also: nearly all actives have a fitted effect of over 25% in size
Method in brief: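 Quantitative HTS format; KM concentrations of both substrates. Purified P. pyralis FLuc activity quantified from luminescence images.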
% is scaled to controls: 0 for no effect and ±100 for the full control effect.

Sequence of Luciferin 4-monooxygenase (Photinus pyralis) (P08659 whole entry, looked up): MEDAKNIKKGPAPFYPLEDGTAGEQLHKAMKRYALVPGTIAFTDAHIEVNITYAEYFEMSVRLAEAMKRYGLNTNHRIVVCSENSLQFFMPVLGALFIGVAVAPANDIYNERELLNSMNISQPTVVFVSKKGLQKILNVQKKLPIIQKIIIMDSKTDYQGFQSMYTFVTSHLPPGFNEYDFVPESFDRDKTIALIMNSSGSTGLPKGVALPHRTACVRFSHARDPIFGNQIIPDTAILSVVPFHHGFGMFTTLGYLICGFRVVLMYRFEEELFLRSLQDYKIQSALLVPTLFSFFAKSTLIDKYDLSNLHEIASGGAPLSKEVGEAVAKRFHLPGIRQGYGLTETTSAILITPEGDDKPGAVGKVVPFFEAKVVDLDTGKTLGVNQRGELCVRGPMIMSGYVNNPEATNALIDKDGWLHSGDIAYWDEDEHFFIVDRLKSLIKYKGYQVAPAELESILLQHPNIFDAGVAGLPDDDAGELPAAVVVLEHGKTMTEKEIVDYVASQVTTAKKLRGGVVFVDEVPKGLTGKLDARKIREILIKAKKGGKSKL
Sequence of Nuclear receptor subfamily 1 group I member 3 (Homo sapiens) (Q14994 whole entry, looked up): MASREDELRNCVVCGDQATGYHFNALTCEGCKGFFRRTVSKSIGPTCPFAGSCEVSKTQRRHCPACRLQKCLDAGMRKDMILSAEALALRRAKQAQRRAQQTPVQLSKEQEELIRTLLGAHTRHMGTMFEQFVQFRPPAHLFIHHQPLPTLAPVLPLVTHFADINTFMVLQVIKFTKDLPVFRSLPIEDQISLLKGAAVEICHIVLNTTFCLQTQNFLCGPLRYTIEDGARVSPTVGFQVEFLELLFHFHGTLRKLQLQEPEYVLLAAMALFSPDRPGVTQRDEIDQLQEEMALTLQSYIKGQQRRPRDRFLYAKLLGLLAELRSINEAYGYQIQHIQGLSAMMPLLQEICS
Sequence of Thyrotropin receptor (Homo sapiens) (P16473 whole entry, looked up): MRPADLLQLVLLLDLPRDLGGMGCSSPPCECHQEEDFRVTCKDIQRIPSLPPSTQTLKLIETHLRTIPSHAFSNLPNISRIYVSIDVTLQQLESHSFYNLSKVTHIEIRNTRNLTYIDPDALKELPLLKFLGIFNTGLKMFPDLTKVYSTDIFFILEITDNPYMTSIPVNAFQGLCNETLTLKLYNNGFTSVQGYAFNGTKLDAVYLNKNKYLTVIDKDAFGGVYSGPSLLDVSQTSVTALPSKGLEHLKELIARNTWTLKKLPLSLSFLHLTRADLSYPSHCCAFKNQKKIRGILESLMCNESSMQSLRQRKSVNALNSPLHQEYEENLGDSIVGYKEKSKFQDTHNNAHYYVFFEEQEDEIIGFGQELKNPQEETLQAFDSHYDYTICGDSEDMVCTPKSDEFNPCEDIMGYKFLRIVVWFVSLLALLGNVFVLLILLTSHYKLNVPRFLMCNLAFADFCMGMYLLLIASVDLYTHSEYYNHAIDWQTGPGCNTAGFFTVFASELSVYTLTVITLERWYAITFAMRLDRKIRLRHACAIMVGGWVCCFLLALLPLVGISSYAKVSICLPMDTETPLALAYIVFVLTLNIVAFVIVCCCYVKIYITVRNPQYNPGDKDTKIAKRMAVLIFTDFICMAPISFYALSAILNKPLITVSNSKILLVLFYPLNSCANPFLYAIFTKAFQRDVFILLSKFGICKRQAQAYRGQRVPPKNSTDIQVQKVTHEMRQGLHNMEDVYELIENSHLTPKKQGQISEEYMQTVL

Cc1ccc(-c2nc3ccc(C)cn3c2CC(=O)N(C)C)cc1
inactive: Potency [1] | Potency [2] | Potency [3] | Potency [4] | Potency [6] | Potency [7] | outcome [8] | outcome [9] | Potency [10] | Potency [11] | Potency [13] | outcome [14]
active: Potency [5] 10.6 µM | activity change, positive = activation [12] 37.3% [at 42.5 µM]

COc1cccc([C@@]2(O)CCCC[C@@H]2CN(C)C)c1
inactive: Potency [1] | Potency [15] | Potency [16] | Potency [3] | Potency [4] | Potency [5] | Potency [6] | Potency [7] | outcome [8] | outcome [9] | Potency [10] | Potency [11] | activity change, positive = activation [12] 1.87% [at 42.5 µM] | Potency [13] | Potency [17] | outcome [14]

NCCOS(=O)(=O)O
inactive: Potency [1] | Potency [15] | Potency [16] | Potency [3] | Potency [6] | Potency [7] | outcome [8] | outcome [9] | Potency [10] | Potency [13] | outcome [14]

CCC(CC)(CNC(=O)CCCO)c1cccc(OC)c1
inactive: Potency [1] | Potency [16] | Potency [2] | Potency [18] | Potency [3] | Potency [4] | Potency [5] | Potency [6] | Potency [7] | outcome [8] | outcome [9] | Potency [10] | Potency [11] | activity change, positive = activation [12] 4.37% [at 42.5 µM] | Potency [13] | Potency [17] | outcome [14]

CCCOC(=O)c1cncn1C(C)c1ccccc1 (centres undefined)
inactive: Potency [1] | Potency [2] | Potency [3] | Potency [4] | Potency [5] | Potency [6] | Potency [7] | outcome [8] | outcome [9] | Potency [10] | Potency [11] | Potency [13] | Potency [17] | outcome [14]

Cn1c(N)nc2c3cccnc3ccc21
inactive: Potency [2] | Potency [3] | Potency [7] | outcome [8] | outcome [9] | Potency [10] | Potency [13] | Potency [17] | outcome [14]
active: Potency [18] 32.7 µM

CC(C)NCC(O)c1ccc([N+](=O)[O-])cc1 (centres undefined)
inactive: Potency [1] | Potency [16] | Potency [2] | Potency [18] | Potency [3] | Potency [6] | Potency [7] | outcome [8] | outcome [9] | Potency [10] | Potency [13] | Potency [17] | outcome [14]

S=C=S
inactive: Potency [1] | Potency [15] | Potency [2] | Potency [18] | Potency [3] | Potency [4] | Potency [5] | Potency [6] | Potency [7] | outcome [8] | outcome [9] | Potency [10] | Potency [11] | activity change, positive = activation [12] 2.11% | Potency [13] | Potency [17] | outcome [14]

CON(C)C(=O)Nc1ccc(Br)cc1
inactive: Potency [19] | Potency [15] | Potency [16] | Potency [2] | Potency [3] | Potency [6] | Potency [7] | outcome [8] | outcome [9] | Potency [10] | Potency [13] | outcome [14]

O=C(Cl)/C=C/C(=O)Cl
inactive: Potency [1] | Potency [16] | Potency [3] | Potency [5] | Potency [7] | outcome [8] | outcome [9] | Potency [10] | Potency [11] | Potency [13] | outcome [14]

O=c1[nH]c2ccccc2o1
inactive: Potency [1] | Potency [16] | Potency [2] | Potency [18] | Potency [3] | Potency [5] | Potency [6] | Potency [7] | outcome [8] | outcome [9] | Potency [10] | Potency [11] | activity change, positive = activation [12] -3.64% | Potency [13] | outcome [14]

ClCCCCCCCl
inactive: Potency [1] | Potency [15] | Potency [2] | Potency [18] | Potency [3] | Potency [6] | Potency [7] | outcome [8] | outcome [9] | Potency [10] | Potency [13] | Potency [17] | outcome [14]

CCCOC(=O)Cc1ccc(OCC(=O)N(CC)CC)c(OC)c1
inactive: Potency [1] | Potency [15] | Potency [16] | Potency [3] | Potency [6] | Potency [7] | outcome [8] | outcome [9] | Potency [10] | Potency [13] | outcome [14]

CCOc1cc(OP(=S)(OC)OC)nc(CC)n1
inactive: Potency [1] | Potency [15] | Potency [16] | Potency [3] | Potency [6] | Potency [7] | outcome [8] | outcome [9] | Potency [10] | Potency [13] | Potency [17] | outcome [14]

NC1(c2ccccc2)CCCCC1
inactive: Potency [19] | Potency [18] | Potency [3] | Potency [6] | Potency [7] | outcome [8] | outcome [9] | Potency [10] | Potency [13] | Potency [17] | outcome [14]

Clc1nc(Cl)nc(Nc2ccccc2Cl)n1
inactive: Potency [1] | Potency [15] | Potency [2] | Potency [18] | Potency [3] | Potency [4] | Potency [5] | Potency [6] | Potency [7] | outcome [8] | outcome [9] | Potency [10] | Potency [11] | activity change, positive = activation [12] 2.23% | Potency [13] | outcome [14]

CC[C@H](O)C(C[C@H](C)N(C)C)(c1ccccc1)c1ccccc1
inactive: Potency [19] | Potency [15] | Potency [16] | Potency [2] | Potency [18] | Potency [3] | Potency [6] | Potency [7] | outcome [8] | outcome [9] | Potency [13] | outcome [14]

NCC1(CC(=O)O)CCCCC1
inactive: Potency [1] | Potency [15] | Potency [16] | Potency [3] | Potency [6] | Potency [7] | outcome [8] | Potency [10] | Potency [13] | Potency [17] | outcome [14]

Oc1ccc2c3c1O[C@H]1[C@@H](O)C=C[C@H]4[C@@H](C2)NCC[C@@]341
inactive: Potency [1] | Potency [15] | Potency [16] | Potency [3] | Potency [5] | Potency [6] | Potency [7] | outcome [8] | Potency [10] | activity change, positive = activation [12] -18.1% | Potency [13] | Potency [17] | outcome [14]

O=[N+]([O-])c1cccc(CCl)c1
inactive: Potency [1] | Potency [15] | Potency [16] | Potency [2] | Potency [3] | Potency [6] | Potency [7] | outcome [8] | outcome [9] | Potency [10] | Potency [11] | activity change, positive = activation [12] -0.166% | Potency [13] | Potency [17] | outcome [14]
